The results in this text go back to PubChem BioAssay (NCI).

About 83,000 compounds went through this panel and 20% of them were active in at least one assay; those are over-represented in the sample as a whole.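 Negative percent growth values reflect cell death: -40 means 40% of the cells present at the start died, and -100 means all died.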 Values without a mark were called inactive. Calls of active or inactive are those of the source. How the source made its calls: active means growth percent below 10; inactive means the rest.

Some test systems named below: DU-145 prostate; K-562 leukemia; MALME-3M melanoma; MDA-MB-231 breast; RXF 393 renal; SF-268 CNS; SF-295 CNS; SF-539 CNS; UACC-257 melanoma; M14 melanoma; HCT-15 colon; HT29 colon; SNB-75 CNS; SNB-19 CNS; U251 CNS; PC-3 prostate; SK-MEL-5 melanoma; UACC-62 melanoma; LOX IMVI melanoma; SK-MEL-28 melanoma.
Holding throughout (assay): NCI-60 one-dose screen, 48 h (100 = growth as untreated, 0 = no growth, -100 = all killed)
Holding throughout (conditions): 10 µM unless noted

On to `CN1CCN(CCOc2ccc(-c3cnc4c(-c5cccc(F)c5F)cnn4c3)cc2)CC1`, for which the growth was 8.58% (active) in the assay on DU-145 prostate; -31.3% (active) in the assay with K-562 leukemia; -44% (active) in the assay with MALME-3M melanoma; 85% in the assay on MDA-MB-231 breast; 97% in the assay on RXF 393 renal; 25.3% in the assay on SF-268 CNS. In addition, the growth in the assay with SF-295 CNS was -3.66% (active); with SF-539 CNS, -72.5% (active); with UACC-257 melanoma, -19.1% (active); in the assay on M14 melanoma, -78.9% (active); with HCT-15 colon, -8.62% (active); in the assay on HT29 colon it was -46.1% (active). The growth with SNB-75 CNS is 115%; with SNB-19 CNS it was 8.04% (active); in the assay on U251 CNS, -32.4% (active); in the assay on PC-3 prostate, 90.5%; in the assay on SK-MEL-5 melanoma, -32.4% (active); in the assay on UACC-62 melanoma, -36.1% (active). Moreover, the growth in the assay on LOX IMVI melanoma was -95.8% (active); with SK-MEL-28 melanoma it was -18.7% (active).
As to `Cc1ccc(/C=C/C(=O)c2ccc(-n3cc(CN4CCN(c5cc6c(cc5F)c(=O)c(C(=O)O)cn6C5CC5)CC4)nn3)cc2)cc1`, the growth in the assay with DU-145 prostate was 96.3%; with K-562 leukemia, 86%; with MALME-3M melanoma, 96%; in the assay with MDA-MB-231 breast, 75.5%; in the assay with RXF 393 renal it was 70.9%; in the assay with SF-268 CNS, 71.5%. In addition, the growth is 86.9% in the assay with SF-295 CNS; 73.6% with SF-539 CNS; 101% with UACC-257 melanoma; 87.4% in the assay with M14 melanoma; 97.6% with HCT-15 colon; 98.9% with HT29 colon. Further, the growth is 70.8% with SNB-75 CNS; 86.4% in the assay on SNB-19 CNS; 73.1% in the assay with U251 CNS; 89.6% in the assay on PC-3 prostate; 86.2% in the assay on SK-MEL-5 melanoma; 77.6% in the assay on UACC-62 melanoma. In addition, the growth in the assay on LOX IMVI melanoma was 56.9%; with SK-MEL-28 melanoma, 100%.
Take `CCN1C(=O)N(CC)C2C1NN=c1s/c(=C\c3cnc(C)n3C)c(=O)n12` (stereo not given): the growth in the assay on DU-145 prostate was 5.42% (active); with K-562 leukemia, 15.5%; with MALME-3M melanoma, 29.8%; in the assay with MDA-MB-231 breast, 43.8%; in the assay with RXF 393 renal, -29.3% (active); with SF-268 CNS it was 51.9%. The growth is 9.05% (active) in the assay with SF-295 CNS; -20.2% (active) in the assay with SF-539 CNS; 29.7% in the assay with UACC-257 melanoma; 4.96% (active) with M14 melanoma; 27.7% in the assay on HCT-15 colon; 0.594% (active) in the assay on HT29 colon. Moreover, the growth is -24.7% (active) with SNB-75 CNS; 25.6% in the assay on SNB-19 CNS; 7.74% (active) in the assay with U251 CNS; 17.5% in the assay with PC-3 prostate; 17.9% in the assay with SK-MEL-5 melanoma; 31.2% in the assay on UACC-62 melanoma. Besides, the growth is 34.5% with LOX IMVI melanoma and 42.7% in the assay with SK-MEL-28 melanoma.
`CC(=O)Oc1ccc(OC(C)=O)c2ccccc12`: the growth in the assay on DU-145 prostate is 116%; in the assay on K-562 leukemia, 49.6%; in the assay with MALME-3M melanoma it was 107%; in the assay on MDA-MB-231 breast, -45.5% (active); in the assay on RXF 393 renal, 87.1%; with SF-268 CNS, 87.5%. The growth is 105% in the assay on SF-295 CNS; 99.9% in the assay with SF-539 CNS; 78.1% in the assay on UACC-257 melanoma; 105% in the assay with M14 melanoma; 99.1% with HCT-15 colon; 107% with HT29 colon. Moreover, the growth with SNB-75 CNS is 105%; in the assay with SNB-19 CNS, 91.9%; in the assay on U251 CNS, 89%; in the assay with PC-3 prostate it was 54.8%; in the assay on SK-MEL-5 melanoma, 60.2%; with UACC-62 melanoma, 78%. Besides, the growth was 81.2% in the assay on LOX IMVI melanoma and 111% in the assay on SK-MEL-28 melanoma.
In the case of `COC1=C(C)C(=O)N2[C@@H]1[C@H](c1ccccc1)OC21C=CC(=O)C=C1`, the growth in the assay on DU-145 prostate was 4.7% (active); in the assay on K-562 leukemia, 6.14% (active); with MALME-3M melanoma it was -12.3% (active); in the assay on MDA-MB-231 breast it was 11.9%; in the assay on RXF 393 renal it was -69.2% (active); in the assay on SF-268 CNS, 1.71% (active). For the same compound, the growth in the assay on SF-295 CNS is 90.3%; in the assay on SF-539 CNS, -69% (active); with UACC-257 melanoma, -12.8% (active); with M14 melanoma, -43.8% (active); in the assay on HCT-15 colon it was -27.3% (active); in the assay on HT29 colon, -12.6% (active). Also, the growth is 52.7% in the assay with SNB-75 CNS; 64.9% with SNB-19 CNS; 26.2% in the assay on U251 CNS; -5.32% (active) with PC-3 prostate; 33% in the assay with SK-MEL-5 melanoma; -55.2% (active) in the assay with UACC-62 melanoma. Further, the growth in the assay on LOX IMVI melanoma was -61.6% (active); with SK-MEL-28 melanoma, -14.4% (active).
With `CC1C(/C=N/NC(N)=S)C(C#N)(C#N)C1(C#N)C#N` (stereo not given), the growth in the assay on DU-145 prostate is 96.8%; in the assay with K-562 leukemia, 84.1%; with MALME-3M melanoma, 103%; with MDA-MB-231 breast, 106%; in the assay on RXF 393 renal it was 106%; with SF-268 CNS it was 91.4%. For the same compound, the growth in the assay on SF-295 CNS is 107%; in the assay with SF-539 CNS, 111%; in the assay with UACC-257 melanoma it was 96.3%; in the assay with M14 melanoma it was 102%; in the assay on HCT-15 colon, 109%; with HT29 colon, 110%. Further, the growth in the assay with SNB-75 CNS is 92.7%; with SNB-19 CNS it was 101%; in the assay on U251 CNS, 102%; in the assay with PC-3 prostate, 92.9%; in the assay on SK-MEL-5 melanoma it was 104%; in the assay with UACC-62 melanoma, 96.9%. Further, the growth was 109% with LOX IMVI melanoma and 116% with SK-MEL-28 melanoma.
As to `Cc1ccc(/C=C/C(=O)Nc2ncc(Cc3ccc(F)cc3)s2)o1`, the growth in the assay with DU-145 prostate is 55.6%; with K-562 leukemia, 20.3%; in the assay on MALME-3M melanoma, 45.9%; in the assay with MDA-MB-231 breast it was 77.7%; in the assay on RXF 393 renal, 66.9%; with SF-268 CNS, 53.3%. Also, the growth with SF-295 CNS is 35%; with SF-539 CNS it was 48.2%; in the assay on UACC-257 melanoma, 76.3%; in the assay with M14 melanoma, 33.5%; in the assay with HCT-15 colon, 22%; in the assay on HT29 colon it was 21.6%. The growth is 52.1% with SNB-75 CNS; 68.7% in the assay on SNB-19 CNS; 47.5% in the assay with U251 CNS; 38.4% in the assay with PC-3 prostate; 45.3% with SK-MEL-5 melanoma; 31.5% in the assay with UACC-62 melanoma. In addition, the figures for the growth in the assay with LOX IMVI melanoma and in the assay with SK-MEL-28 melanoma were 40.6% and 59.7%, respectively.
